One sequence from paper PMC7862700, “An all-to-all approach to the identification of sequence-specific readers for epigenetic DNA modifications on cytosine” can be followed below.

What all share (assay): DAPPL (digital affinity profiling via proximity ligation, sequencing); 10 mM Tris-HCl pH 7.5, 50 mM NaCl, 1 mM DTT, 4% glycerol, room temperature, 30 min; GST-TFs on glutathione beads, 16-mer random dsDNA library, 0.1% formaldehyde crosslink after washing; high values mean tight binding
The target of one assay is T1, FEV (Homo sapiens, UniProt Q99581 1-238).
T1 sequence: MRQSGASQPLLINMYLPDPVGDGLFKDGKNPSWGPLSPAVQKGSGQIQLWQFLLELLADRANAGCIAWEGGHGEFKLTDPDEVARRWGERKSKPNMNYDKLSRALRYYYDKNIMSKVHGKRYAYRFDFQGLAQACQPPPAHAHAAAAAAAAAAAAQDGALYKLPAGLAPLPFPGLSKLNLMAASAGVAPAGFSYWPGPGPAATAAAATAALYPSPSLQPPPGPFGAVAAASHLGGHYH
As to conditions: protein: recombinant; tags: N-terminal GST; dsDNA, one strand shown. In a few lines:
(§1)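 After expression in yeast as GST fusions, human transcription factors were bound to glutathione beads, DNA-barcoded and mixed with a tag-only sample. The pools were incubated with 200 nmole of a 16-mer random double-stranded DNA library in Tris/NaCl/DTT/glycerol buffer (30 min, room temperature), washed and crosslinked with 0.1% formaldehyde. Proximity ligation with BsaI/T4 ligase ran for 1 h at 37 °C, before PCR amplification and sequencing on an Illumina NextSeq500. Binding signal is a hexamer's read frequency for a factor divided by its frequency for the tag-only sample.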

A further assay has as its target ETV5 (Homo sapiens, UniProt P41161 1-510). The note with it: protein: recombinant; tags: N-terminal GST; dsDNA, one strand shown. In a few lines: as §1
Another assay concerns the target HSF1 (Homo sapiens, UniProt Q00613 1-529). As to conditions: protein: recombinant; tags: N-terminal GST; chain copies: 3; dsDNA, one strand shown. In a few lines:
as §1

For the next assay, the target named is T2, SPIC (Homo sapiens, UniProt Q8N5J4 1-248).
T2 sequence: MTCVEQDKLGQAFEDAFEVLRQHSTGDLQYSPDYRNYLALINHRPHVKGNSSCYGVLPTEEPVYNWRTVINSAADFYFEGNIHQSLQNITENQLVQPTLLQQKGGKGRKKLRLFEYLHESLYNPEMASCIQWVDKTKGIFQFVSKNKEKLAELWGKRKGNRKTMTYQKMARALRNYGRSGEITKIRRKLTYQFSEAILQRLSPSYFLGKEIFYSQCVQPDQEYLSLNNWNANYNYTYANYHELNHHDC
The note with it: protein: recombinant; tags: N-terminal GST; dsDNA, one strand shown. The essentials: as §1

For another assay, the target named is ELF4 (Homo sapiens, UniProt Q99607 1-663). The note with it: protein: recombinant; tags: N-terminal GST; dsDNA, one strand shown. In a few lines:
as §1

In the next assay the target is T3, ELK4 (Homo sapiens, UniProt P28324-2 1-405).
T3 sequence: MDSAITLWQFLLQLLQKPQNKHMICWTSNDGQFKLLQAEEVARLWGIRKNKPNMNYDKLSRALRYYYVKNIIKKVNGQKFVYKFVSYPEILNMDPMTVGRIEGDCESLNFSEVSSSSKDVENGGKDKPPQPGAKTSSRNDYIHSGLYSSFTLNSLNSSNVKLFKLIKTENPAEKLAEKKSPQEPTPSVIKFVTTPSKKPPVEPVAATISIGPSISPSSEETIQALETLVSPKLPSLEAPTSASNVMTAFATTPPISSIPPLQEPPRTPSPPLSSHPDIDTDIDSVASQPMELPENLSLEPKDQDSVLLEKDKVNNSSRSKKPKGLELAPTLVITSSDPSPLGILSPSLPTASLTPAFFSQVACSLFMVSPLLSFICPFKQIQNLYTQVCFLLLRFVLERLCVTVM
The note with it: protein: recombinant; tags: N-terminal GST; dsDNA, one strand shown. The essentials:
as §1

In a further assay the target is T4, ETV2 (Homo sapiens, UniProt O00321 1-342).
T4 sequence: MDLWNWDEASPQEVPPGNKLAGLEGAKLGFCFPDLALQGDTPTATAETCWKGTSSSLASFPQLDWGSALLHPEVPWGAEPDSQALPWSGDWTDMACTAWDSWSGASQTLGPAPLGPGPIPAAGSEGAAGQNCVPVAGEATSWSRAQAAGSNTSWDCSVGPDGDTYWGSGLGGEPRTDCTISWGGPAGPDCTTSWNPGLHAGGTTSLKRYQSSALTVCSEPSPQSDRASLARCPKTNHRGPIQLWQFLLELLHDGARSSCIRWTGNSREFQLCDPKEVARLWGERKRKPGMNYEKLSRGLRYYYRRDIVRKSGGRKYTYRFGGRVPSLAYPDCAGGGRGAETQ
As to conditions: protein: recombinant; tags: N-terminal GST; dsDNA, one strand shown. The essentials: as §1

A further assay addresses T5, ELF3 (Homo sapiens, UniProt P78545 1-371).
T5 sequence: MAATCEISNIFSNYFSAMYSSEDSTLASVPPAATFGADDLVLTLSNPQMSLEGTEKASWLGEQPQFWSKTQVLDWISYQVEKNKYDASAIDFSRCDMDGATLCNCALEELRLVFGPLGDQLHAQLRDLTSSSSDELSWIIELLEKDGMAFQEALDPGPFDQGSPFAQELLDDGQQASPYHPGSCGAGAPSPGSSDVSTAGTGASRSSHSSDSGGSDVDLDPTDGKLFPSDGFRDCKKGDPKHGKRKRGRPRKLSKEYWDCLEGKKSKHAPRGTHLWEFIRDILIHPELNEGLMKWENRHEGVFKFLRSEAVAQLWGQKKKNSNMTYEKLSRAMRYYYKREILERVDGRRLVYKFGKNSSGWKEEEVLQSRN
The note with it: protein: recombinant; tags: N-terminal GST; dsDNA, one strand shown. In a few lines:
as §1

For the next assay, the target named is CRX (Homo sapiens, UniProt O43186 1-299). As to conditions: protein: recombinant; tags: N-terminal GST; dsDNA, one strand shown. The essentials:
as §1

A further assay addresses ETV1 (Homo sapiens, UniProt P50549 1-477). As to conditions: protein: recombinant; tags: N-terminal GST; dsDNA, one strand shown. In a few lines: as §1
The next assay addresses T6, ERF (Homo sapiens, UniProt P50548 1-548).
T6 sequence: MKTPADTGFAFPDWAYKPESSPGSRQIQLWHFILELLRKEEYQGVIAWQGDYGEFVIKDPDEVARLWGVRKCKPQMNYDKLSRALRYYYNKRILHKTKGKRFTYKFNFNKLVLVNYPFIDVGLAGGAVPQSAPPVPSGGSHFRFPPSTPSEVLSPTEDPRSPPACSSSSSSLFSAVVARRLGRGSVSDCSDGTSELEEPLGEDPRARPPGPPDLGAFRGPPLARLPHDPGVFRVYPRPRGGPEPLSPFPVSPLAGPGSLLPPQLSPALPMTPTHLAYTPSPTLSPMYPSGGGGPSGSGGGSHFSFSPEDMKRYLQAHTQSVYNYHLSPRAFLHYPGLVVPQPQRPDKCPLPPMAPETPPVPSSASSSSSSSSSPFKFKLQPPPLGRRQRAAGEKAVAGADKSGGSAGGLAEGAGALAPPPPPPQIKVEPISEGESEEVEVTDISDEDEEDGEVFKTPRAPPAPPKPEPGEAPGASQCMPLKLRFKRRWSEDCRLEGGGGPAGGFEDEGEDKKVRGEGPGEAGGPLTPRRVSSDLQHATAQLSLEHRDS
The note with it: protein: recombinant; tags: N-terminal GST; dsDNA, one strand shown. In a few lines:
as §1

The target of the next assay is T7, ETV3L (Homo sapiens, UniProt Q6ZN32 1-361).
T7 sequence: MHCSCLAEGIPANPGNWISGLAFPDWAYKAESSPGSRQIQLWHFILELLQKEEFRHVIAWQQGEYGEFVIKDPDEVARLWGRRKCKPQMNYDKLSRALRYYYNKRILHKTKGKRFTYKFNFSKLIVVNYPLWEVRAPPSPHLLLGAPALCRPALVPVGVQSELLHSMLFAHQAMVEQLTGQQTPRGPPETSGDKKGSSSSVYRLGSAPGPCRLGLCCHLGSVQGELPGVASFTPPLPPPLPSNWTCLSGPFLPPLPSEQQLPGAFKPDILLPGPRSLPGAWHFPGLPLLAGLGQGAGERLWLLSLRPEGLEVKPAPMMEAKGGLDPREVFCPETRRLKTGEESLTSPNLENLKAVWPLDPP
As to conditions: protein: recombinant; tags: N-terminal GST; dsDNA, one strand shown. The essentials: as §1

Another assay deals with T8, ETS2 (Homo sapiens, UniProt P15036 1-469).
T8 sequence: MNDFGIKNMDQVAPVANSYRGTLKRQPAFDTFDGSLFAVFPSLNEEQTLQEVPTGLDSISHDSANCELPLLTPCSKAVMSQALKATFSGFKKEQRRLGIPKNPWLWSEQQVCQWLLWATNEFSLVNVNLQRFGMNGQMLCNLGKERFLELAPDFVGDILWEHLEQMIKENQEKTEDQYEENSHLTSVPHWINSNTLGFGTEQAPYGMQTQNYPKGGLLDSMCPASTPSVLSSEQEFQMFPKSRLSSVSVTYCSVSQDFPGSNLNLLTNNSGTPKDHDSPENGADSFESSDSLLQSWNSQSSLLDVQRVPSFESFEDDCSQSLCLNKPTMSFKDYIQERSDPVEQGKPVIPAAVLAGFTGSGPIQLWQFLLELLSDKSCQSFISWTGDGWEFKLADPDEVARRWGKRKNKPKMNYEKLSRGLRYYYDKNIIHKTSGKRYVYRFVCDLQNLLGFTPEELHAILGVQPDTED
As to conditions: protein: recombinant; tags: N-terminal GST; dsDNA, one strand shown. In a few lines:
as §1

The target of another assay is T9, SPDEF (Homo sapiens, UniProt O95238 1-335).
T9 sequence: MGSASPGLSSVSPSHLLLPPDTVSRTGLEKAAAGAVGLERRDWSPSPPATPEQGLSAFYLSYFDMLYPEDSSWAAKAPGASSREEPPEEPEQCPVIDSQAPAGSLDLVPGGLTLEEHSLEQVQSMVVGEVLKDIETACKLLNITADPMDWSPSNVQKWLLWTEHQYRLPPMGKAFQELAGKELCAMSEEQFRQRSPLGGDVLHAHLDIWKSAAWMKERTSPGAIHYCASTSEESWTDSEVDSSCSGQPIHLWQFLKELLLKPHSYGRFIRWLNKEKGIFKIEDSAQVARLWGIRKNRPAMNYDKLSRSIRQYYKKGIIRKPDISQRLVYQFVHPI
The note with it: protein: recombinant; tags: N-terminal GST; dsDNA, one strand shown. The essentials:
as §1

The target in a further assay is T10, ETV7 (Homo sapiens, UniProt Q9Y603 1-341).
T10 sequence: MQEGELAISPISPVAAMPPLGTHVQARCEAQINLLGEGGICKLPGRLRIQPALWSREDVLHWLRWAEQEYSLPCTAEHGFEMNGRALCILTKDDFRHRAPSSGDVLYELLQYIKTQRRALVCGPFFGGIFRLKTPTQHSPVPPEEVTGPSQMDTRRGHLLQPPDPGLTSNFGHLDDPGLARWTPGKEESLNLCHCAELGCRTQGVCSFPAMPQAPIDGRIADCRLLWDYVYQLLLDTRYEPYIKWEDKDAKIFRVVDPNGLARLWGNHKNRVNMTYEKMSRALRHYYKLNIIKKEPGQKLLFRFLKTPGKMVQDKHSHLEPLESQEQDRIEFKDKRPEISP
As to conditions: protein: recombinant; tags: N-terminal GST; dsDNA, one strand shown. In a few lines:
as §1

The target in a further assay is T11, ELF5 (Homo sapiens, UniProt Q9UKW6-2 1-255).
T11 sequence: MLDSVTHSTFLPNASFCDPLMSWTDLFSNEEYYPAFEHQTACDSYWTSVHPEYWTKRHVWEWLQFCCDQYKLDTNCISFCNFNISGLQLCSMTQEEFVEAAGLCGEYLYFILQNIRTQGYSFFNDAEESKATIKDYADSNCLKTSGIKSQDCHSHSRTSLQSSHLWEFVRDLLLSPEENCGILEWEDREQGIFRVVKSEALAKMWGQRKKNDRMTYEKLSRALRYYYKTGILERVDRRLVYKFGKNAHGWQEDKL
As to conditions: protein: recombinant; tags: N-terminal GST; dsDNA, one strand shown. The essentials:
as §1

For a further assay, the target named is T12, ETV3 (Homo sapiens, UniProt P41162-2 1-143).
T12 sequence: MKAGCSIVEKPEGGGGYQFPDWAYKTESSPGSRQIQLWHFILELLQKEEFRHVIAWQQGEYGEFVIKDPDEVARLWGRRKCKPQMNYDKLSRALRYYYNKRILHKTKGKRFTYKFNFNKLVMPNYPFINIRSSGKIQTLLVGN
The note with it: protein: recombinant; tags: N-terminal GST; dsDNA, one strand shown. The essentials: as §1

For the next assay, the target named is ETV6 (Homo sapiens, UniProt P41212 1-452). The note with it: protein: recombinant; tags: N-terminal GST; dsDNA, one strand shown. The essentials:
as §1

Chain of ELF4 (Q99607 whole entry): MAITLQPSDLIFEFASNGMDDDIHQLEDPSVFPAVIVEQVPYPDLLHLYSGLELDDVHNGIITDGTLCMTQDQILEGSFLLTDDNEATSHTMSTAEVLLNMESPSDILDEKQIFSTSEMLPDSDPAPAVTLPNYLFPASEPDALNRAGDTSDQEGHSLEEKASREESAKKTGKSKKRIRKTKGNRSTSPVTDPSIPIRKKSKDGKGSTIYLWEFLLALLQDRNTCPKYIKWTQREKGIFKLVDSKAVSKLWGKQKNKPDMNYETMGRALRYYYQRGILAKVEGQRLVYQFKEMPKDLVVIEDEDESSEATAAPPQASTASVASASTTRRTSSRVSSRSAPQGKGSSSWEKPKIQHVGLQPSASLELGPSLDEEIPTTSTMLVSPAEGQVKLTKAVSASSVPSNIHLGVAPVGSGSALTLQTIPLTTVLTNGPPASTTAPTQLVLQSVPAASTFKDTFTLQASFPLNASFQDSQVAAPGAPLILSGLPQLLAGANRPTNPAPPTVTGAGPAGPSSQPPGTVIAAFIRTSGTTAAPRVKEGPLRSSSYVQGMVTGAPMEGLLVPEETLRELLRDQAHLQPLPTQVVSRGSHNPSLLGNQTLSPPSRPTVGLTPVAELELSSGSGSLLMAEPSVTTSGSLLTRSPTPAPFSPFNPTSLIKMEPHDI
Chain of ETV5 (P41161 whole entry): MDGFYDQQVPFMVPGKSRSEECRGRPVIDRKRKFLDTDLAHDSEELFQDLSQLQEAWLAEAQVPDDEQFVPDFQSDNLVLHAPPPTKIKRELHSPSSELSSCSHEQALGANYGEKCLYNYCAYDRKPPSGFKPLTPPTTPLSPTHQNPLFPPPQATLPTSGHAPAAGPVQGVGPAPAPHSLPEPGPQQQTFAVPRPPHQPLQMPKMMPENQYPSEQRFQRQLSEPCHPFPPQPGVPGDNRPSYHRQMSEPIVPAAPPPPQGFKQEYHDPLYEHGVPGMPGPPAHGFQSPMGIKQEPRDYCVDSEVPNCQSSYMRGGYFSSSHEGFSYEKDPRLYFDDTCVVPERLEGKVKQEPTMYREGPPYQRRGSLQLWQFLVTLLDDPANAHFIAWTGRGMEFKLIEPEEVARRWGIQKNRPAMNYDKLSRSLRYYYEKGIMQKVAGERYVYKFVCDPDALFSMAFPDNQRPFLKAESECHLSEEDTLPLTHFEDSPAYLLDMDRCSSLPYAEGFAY
Chain of HSF1 (Q00613 whole entry): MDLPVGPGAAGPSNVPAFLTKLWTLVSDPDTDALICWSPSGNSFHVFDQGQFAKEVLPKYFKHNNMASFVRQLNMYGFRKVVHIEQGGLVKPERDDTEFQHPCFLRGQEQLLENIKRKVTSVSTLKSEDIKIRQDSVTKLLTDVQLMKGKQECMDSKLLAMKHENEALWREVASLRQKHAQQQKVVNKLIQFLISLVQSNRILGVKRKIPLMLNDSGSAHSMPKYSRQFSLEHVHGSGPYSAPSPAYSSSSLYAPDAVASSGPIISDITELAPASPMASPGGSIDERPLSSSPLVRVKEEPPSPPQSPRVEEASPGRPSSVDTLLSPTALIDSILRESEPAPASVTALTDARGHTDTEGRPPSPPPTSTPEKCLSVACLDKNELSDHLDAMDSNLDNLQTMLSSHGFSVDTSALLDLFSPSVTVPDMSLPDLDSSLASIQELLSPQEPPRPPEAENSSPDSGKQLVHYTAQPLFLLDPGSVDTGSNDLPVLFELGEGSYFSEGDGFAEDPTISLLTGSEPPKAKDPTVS
Chain of ETV1 (P50549 whole entry): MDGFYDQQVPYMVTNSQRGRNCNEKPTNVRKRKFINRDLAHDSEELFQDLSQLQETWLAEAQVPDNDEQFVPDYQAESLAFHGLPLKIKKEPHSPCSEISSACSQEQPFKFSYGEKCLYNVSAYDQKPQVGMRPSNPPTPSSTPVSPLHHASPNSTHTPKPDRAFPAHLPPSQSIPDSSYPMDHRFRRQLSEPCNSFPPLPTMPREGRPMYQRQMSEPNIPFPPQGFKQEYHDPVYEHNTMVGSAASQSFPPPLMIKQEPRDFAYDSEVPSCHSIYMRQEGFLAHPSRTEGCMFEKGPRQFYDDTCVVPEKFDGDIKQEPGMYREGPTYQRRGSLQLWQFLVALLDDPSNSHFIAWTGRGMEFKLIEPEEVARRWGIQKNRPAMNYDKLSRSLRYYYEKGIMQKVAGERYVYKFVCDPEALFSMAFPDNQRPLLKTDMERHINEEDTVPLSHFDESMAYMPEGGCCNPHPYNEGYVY
Chain of ETV6 (P41212 whole entry): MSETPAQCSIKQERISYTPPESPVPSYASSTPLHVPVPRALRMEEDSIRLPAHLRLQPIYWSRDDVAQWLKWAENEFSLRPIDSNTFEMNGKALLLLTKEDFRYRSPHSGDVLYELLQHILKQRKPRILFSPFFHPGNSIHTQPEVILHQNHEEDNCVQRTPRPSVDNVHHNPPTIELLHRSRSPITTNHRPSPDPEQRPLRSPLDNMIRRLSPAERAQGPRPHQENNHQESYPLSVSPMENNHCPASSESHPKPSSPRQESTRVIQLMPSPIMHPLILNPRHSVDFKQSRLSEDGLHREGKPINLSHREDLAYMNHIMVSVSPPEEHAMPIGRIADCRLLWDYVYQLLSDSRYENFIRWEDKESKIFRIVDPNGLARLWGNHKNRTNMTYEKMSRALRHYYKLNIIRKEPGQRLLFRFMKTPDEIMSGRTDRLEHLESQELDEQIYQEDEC
Chain of CRX (O43186 whole entry): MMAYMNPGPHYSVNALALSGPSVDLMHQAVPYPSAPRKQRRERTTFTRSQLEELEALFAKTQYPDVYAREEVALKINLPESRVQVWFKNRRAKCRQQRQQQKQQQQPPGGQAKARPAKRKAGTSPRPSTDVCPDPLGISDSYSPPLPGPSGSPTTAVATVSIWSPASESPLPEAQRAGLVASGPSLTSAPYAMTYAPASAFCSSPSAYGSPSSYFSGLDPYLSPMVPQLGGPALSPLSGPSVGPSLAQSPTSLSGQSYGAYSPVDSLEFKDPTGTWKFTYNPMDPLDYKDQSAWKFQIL

Regarding TCACCA, the binding signal was 1.16 fold enrichment (6-mer frequency, TF over GST control) with FEV; 1.12 fold enrichment (6-mer frequency, TF over GST control) with ETV5; 1.01 fold enrichment (6-mer frequency, TF over GST control) with HSF1; 1.19 fold enrichment (6-mer frequency, TF over GST control) in the assay with SPIC; 1.25 fold enrichment (6-mer frequency, TF over GST control) in the assay with ELF4; 1.21 fold enrichment (6-mer frequency, TF over GST control) with ELK4. Also, the binding signal was 1.32 fold enrichment (6-mer frequency, TF over GST control) with ETV2; 1.39 fold enrichment (6-mer frequency, TF over GST control) with ELF3; 1.04 fold enrichment (6-mer frequency, TF over GST control) in the assay with CRX; 1.13 fold enrichment (6-mer frequency, TF over GST control) in the assay with ETV1; 1.12 fold enrichment (6-mer frequency, TF over GST control) in the assay with ERF; 1.16 fold enrichment (6-mer frequency, TF over GST control) in the assay with ETV3L. In addition, the binding signal with ETS2 was 1.08 fold enrichment (6-mer frequency, TF over GST control); with SPDEF, 1.13 fold enrichment (6-mer frequency, TF over GST control); in the assay with ETV7 it was 1.04 fold enrichment (6-mer frequency, TF over GST control); in the assay with ELF5, 1.07 fold enrichment (6-mer frequency, TF over GST control); in the assay with ETV3, 1.19 fold enrichment (6-mer frequency, TF over GST control); in the assay with ETV6 it was 1.08 fold enrichment (6-mer frequency, TF over GST control).
